# Reference: PubChem BioAssay (NCATS)
# Inconclusive results are not listed. Where a call stands in place of a potency, no number is given. Active and inactive are the calls of the source. Unless noted, calls come from the whole dose curve; as a rule, active = well fitted curve in the direction sought with a large enough effect; inconclusive = small, poorly fitted or top-dose-only effect, or another doubt; inactive = no such curve, though single readings can be large; an effect the other way counts as inactive or inconclusive.
# What was measured:
# [1] = AP1 Signaling Pathway (AID 357; active = well fitted curve in either direction with a large enough effect, not every such curve was filed as active;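 note: ME-180 reporter cells stimulated with EGF at its EC50 level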); details: ME-180 AP-1-bla reporter, EGF-induced, beta-lactamase ratio, 5 h; at 38 µM (top of the series)
# How it was run: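 AP-1-bla ME-180 cells, Opti-MEM + 0.5% dialyzed FBS, plated overnight 37 °C. Cpd titration + EC50 EGF, 5 h 37 °C. CCF4 2.5 h RT; ex 405, em 460/530 ratio → %activity, AC50.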
# [2] = molecular target: Cytochrome P450 1A2 (Homo sapiens) (UniProt P05177); assay: p450-cyp1a2 (AID 410; calls by dose curve)
# How it was run: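 Human CYP1A2 (20nM) demethylated Luciferin-ME at its Km (100uM) in 100mM KPO4. After 10 min compound preincubation, NADPH regeneration ran the reaction 60 min at room temperature. Luciferin was read by luminescence, normalized to 57 uM furafylline.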
# [3] = NFAT Signaling Pathway (AID 444; active = well fitted curve in either direction with a large enough effect, not every such curve was filed as active;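 note: carbachol stimulus at about its EC50 of 1 µM final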); details: Jurkat NFAT-bla M1, carbachol, beta-lactamase ratio, 5 h; at 38 µM (top of the series)
# How it was run: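 Jurkat cells carrying an NFAT-driven β-lactamase reporter and co-transfected muscarinic M1 receptor were treated with compound plus carbachol (1 uM final, an EC50 level) for 5 h at 37 °C. CCF4 loading followed for 1 h at RT; 460/530 nm ratio gave %activity.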
# [4] = Stat Signaling Pathway (AID 446; active = well fitted curve in either direction with a large enough effect, not every such curve was filed as active;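 note: ME-180 cervical cancer cells given 40 pM IL-6 alongside compound; SIE-controlled beta-lactamase reporter measured as 460/530 nm FRET emission ratio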); details: ME-180 SIE beta-lactamase reporter, IL-6 stimulated, 5 h; at 38 µM (top of the series)
# How it was run: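 ME-180 SIE-bla cells; overnight plating; cpd + IL-6 40 pM, 5 h, 37 C; LiveBLAzer 2.5 h RT; 460/530 nm emission ratio. Normalized to 300 pM IL-6 and 125 nM JAK inhibitor controls.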
# [5] = molecular target: Glucocorticoid receptor (Homo sapiens) (UniProt P04150); assay: GR-GFP Redistribution (AID 450;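 active = compounds whose dose series gives a full or clear partial fitted curve of increased nuclear translocation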; note: potency is the fitted concentration of half-maximal effect); details: U2OS GR-GFP nuclear translocation, laser cytometry, 2 h
# [6] = molecular target: Glucocorticoid receptor (Homo sapiens) (UniProt P04150); assay: GR-EFC Redistribution (AID 451; calls by dose curve; note: potency is the fitted concentration of half-maximal effect); details: CHO-K1 GR-EFC translocation, beta-gal luminescence, 2 h
# How it was run: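 CHO-K1 cells stably expressing nuclear-localized β-gal enzyme acceptor and GR fused C-terminally to the enzyme donor fragment; ligand-driven nuclear translocation restores β-gal by complementation. Compounds titrated up to 46 uM final, 2 h at 37 °C; luminescence read.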
# [7] = molecular target: Mitogen-activated protein kinase 10 (Mus musculus) (UniProt Q61831); assay: JNK3 AlphaScreen Assay (AID 530; active = well fitted curve in either direction with a large enough effect, not every such curve was filed as active;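 note: kinase came from lysate of stimulated human HepG2 cells; signal reports phosphorylation of biotinylated GST-cJun 1-79 at Ser73 with 10 µM ATP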)
# How it was run: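 JNK3 came from HepG2 lysates pre-activated with IL-1beta and TNF-alpha and phosphorylated biotinylated GST-cJun (1-79) at 10 uM ATP, pH 7.6, room temperature. Compounds were titrated. AlphaScreen signal used anti-phospho-cJun (Ser73) antibody.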
# [8] = molecular target: 3',5'-cyclic-AMP phosphodiesterase 4B (Homo sapiens) (UniProt Q07343); assay: qHTS Assay for Inhibitors of PDE-IV (AID 607; active = well fitted activation curve with a large enough effect in the main read-out, with a control signal flat, not every such curve was filed as active)
# How it was run: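 ACTOne HEK293 cells carry a modified cAMP-gated CNG channel and express endogenous PDE4; plated 1000 cells/well, compounds up to 22.9 uM final. Membrane-potential dye fluorescence (ex 535/em 590) was read; parental cells received 10 uM forskolin + 100 uM RO 20-1724.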
# [9] = molecular target: Guanine nucleotide-binding protein G(i) subunit alpha-1 (Homo sapiens) (UniProt P63096); assay: qHTS Assay for Inhibitors of RGS12 GoLoco Motif Activity (Green Fluorophore) (AID 879);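 note: negative values mean loss of peptide binding seen as reduced polarization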
# How it was run: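 Fluorescence polarization assay: 50 nM Gαi1 with 10 nM FITC-labeled RGS12 GoLoco peptide in 10 mM Tris pH 7.5, 150 mM NaCl, 0.1 mM GDP, 0.05% NP40, 10 min at room temperature with compound.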
# [10] = molecular target: Cytochrome P450 3A4 (Homo sapiens) (UniProt P08684); assay: qHTS Assay for Activators of Cytochrome P450 3A4 (AID 885); note: nearly all actives have a fitted effect of over 65% in size
# How it was run: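 20nM CYP3A4 + 25uM Luciferin-PPXE (=KM), 200mM KPO4; cpd 10 min RT; NADPH regen, 60 min RT; stop w/ detection buffer, 20 min; luminescence. Normalized to 57 uM ketoconazole.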
# [11] = qHTS Assay for Identification of Small Molecule Agonists for Thrombopoietin (TPO) Signaling Pathway (AID 917)
# How it was run: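 We measured Glycoprotein IIb promoter–luciferase output in IL-3-starved Ba/F3 murine cells expressing the human TPO receptor after 24 hrs at 37 C with compounds and 26 pM TPO.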
# [12] = molecular target: Muscarinic acetylcholine receptor M1 (Rattus norvegicus) (UniProt P08482); assay: qHTS Assay for Antagonists of Acetylcholine Muscarinic M1 Receptor: Measurement of IP-One Response (AID 944); note: nearly all actives have a fitted effect of over 75% in size
# How it was run: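 CHO cells expressing rat M1 receptor, recovered overnight, were pre-incubated 10 min with compound, then stimulated 30 min with carbachol at EC80 (200 nM) in LiCl-containing buffer, pH 7.4. IP1 accumulation was read by HTRF (620/665 nm).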
# [13] = molecular target: Pyruvate kinase (Leishmania mexicana) (UniProt Q27686); assay: qHTS Validation Assay for Inhibitors of Leishmania Mexicana Pyruvate Kinase (AID 945)
# How it was run: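 Eight-point qHTS titrations in triplicate, data normalized to DMSO neutral control. Reaction: 0.2 nM LmPYK E451W mutant, 0.5 mM PEP, 0.1 mM ADP, 7 mM MgCl2, pH 7.2, one hour at room temperature; luminescent ATP detection.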
# [14] = molecular target: Pyruvate kinase PKM (Homo sapiens) (UniProt P14618); assay: qHTS Assay for Activators of Human Muscle Pyruvate Kinase (AID 954; active = well fitted curve in the direction sought with a large enough effect, not every such curve was filed as active)
# How it was run: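 Luminescence from a luciferase ATP-detection/stop reagent reported PKM2 activity. Reactions contained 0.1 nM purified human enzyme, 0.5 mM PEP, 0.1 mM ADP and 7 mM MgCl2 at pH 7.2, run 1 h at RT.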
# [15] = molecular target: Alpha-galactosidase A (Homo sapiens) (UniProt P06280); assay: Counterscreen for Glucocerebrosidase Inhibitors: qHTS Assay for Human alpha-Galactosidase at pH 4.5 (AID 992)
# How it was run: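 Enzyme at 2 nM final was combined with compound (0.7 nM to 77 uM) and 80 uM 4-methylumbelliferyl alpha-D-galactopyranoside in 50 mM citric acid, 0.005% Tween-20, pH 4.5. After 20 min at room temperature, fluorescence was read (Ex 365/Em 440 nm); AC50 came from Hill fits.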
# [16] = molecular target: alpha-glucosidase (Oryza sativa, rice) (UniProt Q653V4); assay: Counterscreen for Glucocerebrosidase Inhibitors: qHTS Assay for Rice alpha-Glucosidase at pH 5.0 (AID 997)
# How it was run: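 Rice alpha-glucosidase (4 nM final) with 400 uM 4-methylumbelliferyl-alpha-D-glucopyranoside in citrate buffer pH 5.0, 20 min at room temperature, stopped at pH 10; fluorescence 365/440 nm, compounds 0.7 nM–77 uM, AC50 from Hill fits.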
# [17] = Validation of Assay for Modulators of Lamin A Splicing (AID 1459; active = well fitted curve in the direction sought with a large enough effect in the signal ratio; the % refers to the signal ratio;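 note: cells exposed to compound for two days before reading; ratio rise marks activators and ratio drop marks inhibitors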)
# How it was run: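 Splicing correction is reported by an EGFP-containing lamin A minigene in stably transfected S3 HeLa cells, while DsRed2 controls for viability and nonspecific signal. Cells are exposed to compounds for 48 hrs before the GFP over RFP ratio is taken.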
# [18] = qHTS Assay for Lipid Storage Modulators (AID 1519; calls by dose curve); details: Drosophila S3 cells, BODIPY lipid droplet/cell ratio, laser cytometry, cells loaded with oleic acid
# How it was run: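 Cells seeded at 5,000 per well were treated with compounds over a concentration series and loaded with oleic acid (400 uM, as added). Lipid droplet fluorescence (488 nm excitation, 500-530 nm channel) was read by laser-scanning cytometry and normalized to 20 uM Triacsin C.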
# [19] = molecular target: DNA repair nuclease/redox regulator APEX1 (Homo sapiens) (UniProt P27695); assay: qHTS Validation Assay for Inhibitors of the Human Apurinic/apyrimidinic Endonuclease 1 (APE1) (AID 1705;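 note: TAMRA fluorescence gain over two minutes as APE1 cuts a quenched THF abasic duplex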)
# How it was run: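 Endonuclease activity of human APE1 is followed as dequenching when the enzyme incises a tetrahydrofuran abasic site in a short duplex labelled 5'-TAMRA/3'-BHQ-2 (50 nM final), after 15 min enzyme–compound preincubation at room temperature.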
# Chain of Glucocorticoid receptor (Homo sapiens) (P04150 whole entry, looked up, the tested form may be a part): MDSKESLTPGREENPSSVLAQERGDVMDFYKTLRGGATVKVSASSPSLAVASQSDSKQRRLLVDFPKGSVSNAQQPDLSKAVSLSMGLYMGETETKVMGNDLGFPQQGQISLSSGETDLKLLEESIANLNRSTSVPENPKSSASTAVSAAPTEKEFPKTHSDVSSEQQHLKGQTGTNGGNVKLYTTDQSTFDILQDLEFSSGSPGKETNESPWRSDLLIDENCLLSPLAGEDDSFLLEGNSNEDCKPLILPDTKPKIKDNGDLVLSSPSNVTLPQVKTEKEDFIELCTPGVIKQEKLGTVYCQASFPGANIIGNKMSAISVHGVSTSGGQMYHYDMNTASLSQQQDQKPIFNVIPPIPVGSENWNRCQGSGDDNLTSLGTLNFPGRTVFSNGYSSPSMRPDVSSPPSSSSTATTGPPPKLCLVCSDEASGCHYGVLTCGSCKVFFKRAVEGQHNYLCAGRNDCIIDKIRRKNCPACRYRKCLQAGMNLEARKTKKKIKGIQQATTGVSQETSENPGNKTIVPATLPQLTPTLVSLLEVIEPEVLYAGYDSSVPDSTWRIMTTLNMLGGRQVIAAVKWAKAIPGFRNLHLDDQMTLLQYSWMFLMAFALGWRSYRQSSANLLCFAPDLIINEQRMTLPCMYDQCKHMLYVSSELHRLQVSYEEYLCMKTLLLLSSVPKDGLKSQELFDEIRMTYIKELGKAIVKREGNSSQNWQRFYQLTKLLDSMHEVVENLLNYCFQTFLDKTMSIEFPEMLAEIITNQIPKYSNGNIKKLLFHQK
# Chain of Cytochrome P450 1A2 (Homo sapiens) (P05177 whole entry, looked up): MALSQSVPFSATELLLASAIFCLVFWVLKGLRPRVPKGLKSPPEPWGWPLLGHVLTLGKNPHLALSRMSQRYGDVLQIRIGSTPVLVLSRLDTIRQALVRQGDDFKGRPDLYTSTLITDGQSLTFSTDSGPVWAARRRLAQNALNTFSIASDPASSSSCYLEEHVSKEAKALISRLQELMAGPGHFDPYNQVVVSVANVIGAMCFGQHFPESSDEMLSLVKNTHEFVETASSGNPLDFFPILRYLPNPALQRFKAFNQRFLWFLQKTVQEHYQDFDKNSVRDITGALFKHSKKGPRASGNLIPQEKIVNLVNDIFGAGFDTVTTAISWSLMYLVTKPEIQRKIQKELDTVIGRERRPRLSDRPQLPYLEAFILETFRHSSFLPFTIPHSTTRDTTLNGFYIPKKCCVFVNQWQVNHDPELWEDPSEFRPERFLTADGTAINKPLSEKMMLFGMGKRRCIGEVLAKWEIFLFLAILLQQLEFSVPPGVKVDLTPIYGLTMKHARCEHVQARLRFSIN
# Chain of Cytochrome P450 3A4 (Homo sapiens) (P08684 whole entry, looked up): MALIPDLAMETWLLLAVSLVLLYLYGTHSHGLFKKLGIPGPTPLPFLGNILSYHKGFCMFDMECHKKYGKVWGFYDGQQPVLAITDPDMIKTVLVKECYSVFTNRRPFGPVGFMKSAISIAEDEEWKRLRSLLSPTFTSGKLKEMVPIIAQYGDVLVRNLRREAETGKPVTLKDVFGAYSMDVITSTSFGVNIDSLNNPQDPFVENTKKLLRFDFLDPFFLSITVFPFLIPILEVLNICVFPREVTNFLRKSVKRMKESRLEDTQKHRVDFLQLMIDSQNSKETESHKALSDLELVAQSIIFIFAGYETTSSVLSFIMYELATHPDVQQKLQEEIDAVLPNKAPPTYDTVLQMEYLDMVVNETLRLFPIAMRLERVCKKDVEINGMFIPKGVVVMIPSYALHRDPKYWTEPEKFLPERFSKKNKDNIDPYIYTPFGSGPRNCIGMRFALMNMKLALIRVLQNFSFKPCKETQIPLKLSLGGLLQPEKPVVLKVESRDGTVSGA
# Chain of Alpha-galactosidase A (Homo sapiens) (P06280 whole entry, looked up): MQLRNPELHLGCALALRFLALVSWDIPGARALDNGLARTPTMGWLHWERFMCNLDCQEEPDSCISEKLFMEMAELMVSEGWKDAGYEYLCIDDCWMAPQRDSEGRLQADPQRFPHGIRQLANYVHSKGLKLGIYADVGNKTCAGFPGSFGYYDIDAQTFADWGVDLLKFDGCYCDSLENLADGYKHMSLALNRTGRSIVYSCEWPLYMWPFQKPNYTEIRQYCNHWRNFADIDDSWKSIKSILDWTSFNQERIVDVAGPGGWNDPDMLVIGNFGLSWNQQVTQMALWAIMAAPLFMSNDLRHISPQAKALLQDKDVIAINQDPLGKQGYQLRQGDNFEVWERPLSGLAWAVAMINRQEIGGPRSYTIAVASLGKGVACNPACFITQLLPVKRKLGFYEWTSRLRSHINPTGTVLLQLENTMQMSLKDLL
# Chain of Muscarinic acetylcholine receptor M1 (Rattus norvegicus) (P08482 whole entry, looked up): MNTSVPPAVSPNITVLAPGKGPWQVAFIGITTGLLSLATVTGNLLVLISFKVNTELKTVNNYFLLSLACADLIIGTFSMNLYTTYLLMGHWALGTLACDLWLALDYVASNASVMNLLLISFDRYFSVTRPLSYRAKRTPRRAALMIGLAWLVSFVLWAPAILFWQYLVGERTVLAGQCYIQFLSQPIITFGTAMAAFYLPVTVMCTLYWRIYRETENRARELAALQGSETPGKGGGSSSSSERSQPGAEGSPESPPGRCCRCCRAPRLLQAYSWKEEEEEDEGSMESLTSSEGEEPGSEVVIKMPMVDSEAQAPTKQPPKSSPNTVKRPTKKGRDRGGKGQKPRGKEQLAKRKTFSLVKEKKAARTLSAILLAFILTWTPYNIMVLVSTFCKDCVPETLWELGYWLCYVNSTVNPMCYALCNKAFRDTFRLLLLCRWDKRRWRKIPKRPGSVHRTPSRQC
# Chain of DNA repair nuclease/redox regulator APEX1 (Homo sapiens) (P27695 whole entry, looked up): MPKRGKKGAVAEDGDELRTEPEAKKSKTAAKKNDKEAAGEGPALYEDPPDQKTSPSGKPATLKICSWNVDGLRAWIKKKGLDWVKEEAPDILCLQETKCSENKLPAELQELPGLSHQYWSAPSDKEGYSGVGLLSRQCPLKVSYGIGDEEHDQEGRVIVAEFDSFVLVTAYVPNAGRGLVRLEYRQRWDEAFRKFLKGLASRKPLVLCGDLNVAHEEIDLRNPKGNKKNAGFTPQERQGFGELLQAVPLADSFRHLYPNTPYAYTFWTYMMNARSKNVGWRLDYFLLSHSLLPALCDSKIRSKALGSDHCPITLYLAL
# Chain of Pyruvate kinase PKM (Homo sapiens) (P14618 whole entry, looked up): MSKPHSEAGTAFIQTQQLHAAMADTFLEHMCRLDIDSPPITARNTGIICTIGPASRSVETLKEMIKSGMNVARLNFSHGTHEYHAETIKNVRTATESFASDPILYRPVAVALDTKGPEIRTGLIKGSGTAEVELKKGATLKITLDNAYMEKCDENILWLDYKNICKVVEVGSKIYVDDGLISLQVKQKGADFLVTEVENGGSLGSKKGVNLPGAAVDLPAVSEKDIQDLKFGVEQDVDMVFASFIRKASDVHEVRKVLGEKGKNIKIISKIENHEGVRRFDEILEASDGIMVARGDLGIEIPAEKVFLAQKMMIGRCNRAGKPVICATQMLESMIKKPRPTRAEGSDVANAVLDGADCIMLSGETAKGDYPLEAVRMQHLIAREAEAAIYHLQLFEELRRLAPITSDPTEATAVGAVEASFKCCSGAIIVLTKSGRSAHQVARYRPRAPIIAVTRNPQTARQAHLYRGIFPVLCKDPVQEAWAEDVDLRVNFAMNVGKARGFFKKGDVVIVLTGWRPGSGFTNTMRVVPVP
# Chain of Guanine nucleotide-binding protein G(i) subunit alpha-1 (Homo sapiens) (P63096 whole entry, looked up): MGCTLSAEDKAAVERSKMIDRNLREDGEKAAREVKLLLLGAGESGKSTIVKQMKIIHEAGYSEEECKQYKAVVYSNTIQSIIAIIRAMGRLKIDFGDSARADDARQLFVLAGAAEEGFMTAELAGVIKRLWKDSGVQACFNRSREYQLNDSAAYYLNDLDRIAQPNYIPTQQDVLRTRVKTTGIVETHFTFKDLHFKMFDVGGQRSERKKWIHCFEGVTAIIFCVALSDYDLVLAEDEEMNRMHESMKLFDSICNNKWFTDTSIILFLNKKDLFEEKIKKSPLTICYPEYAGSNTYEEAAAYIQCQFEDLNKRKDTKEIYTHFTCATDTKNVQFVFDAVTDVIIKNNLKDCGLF
# Chain of 3',5'-cyclic-AMP phosphodiesterase 4B (Homo sapiens) (Q07343 whole entry, looked up): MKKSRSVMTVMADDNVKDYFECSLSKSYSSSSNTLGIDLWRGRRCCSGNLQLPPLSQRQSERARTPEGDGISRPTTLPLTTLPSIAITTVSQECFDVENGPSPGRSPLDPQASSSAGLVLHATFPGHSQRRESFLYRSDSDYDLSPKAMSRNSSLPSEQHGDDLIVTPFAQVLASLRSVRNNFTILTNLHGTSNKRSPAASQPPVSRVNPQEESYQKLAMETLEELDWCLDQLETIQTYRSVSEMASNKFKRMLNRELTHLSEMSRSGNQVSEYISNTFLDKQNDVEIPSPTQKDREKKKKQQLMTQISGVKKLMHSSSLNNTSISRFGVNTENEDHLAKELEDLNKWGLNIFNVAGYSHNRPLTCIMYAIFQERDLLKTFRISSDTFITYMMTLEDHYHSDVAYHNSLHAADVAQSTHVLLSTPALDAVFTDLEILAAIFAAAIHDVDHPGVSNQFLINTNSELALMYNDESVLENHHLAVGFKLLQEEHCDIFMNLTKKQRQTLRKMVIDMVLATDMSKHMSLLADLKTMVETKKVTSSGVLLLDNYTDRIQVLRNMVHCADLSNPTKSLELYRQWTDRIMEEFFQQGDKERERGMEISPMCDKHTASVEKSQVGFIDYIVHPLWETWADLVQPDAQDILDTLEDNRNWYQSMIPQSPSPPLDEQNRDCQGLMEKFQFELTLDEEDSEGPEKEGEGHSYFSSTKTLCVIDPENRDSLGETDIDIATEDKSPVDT
structure (smiles),measurement,setting,value
CC(N)=NCc1cccc(CN)c1,"activity change, negative = inhibition",[1],-2.56% (inactive)
same,Potency,[2],inactive
same,"activity change, negative = inhibition",[3],-2.12% (inactive)
same,"activity, negative = inhibition",[4],3.99% (inactive)
same,Potency,[5],> 46 µM (inactive)
same,Potency,[6],> 46 µM (inactive)
same,Potency,[7],inactive
same,Potency,[8],inactive
same,outcome,[9],inactive
same,Potency,[10],inactive
same,Potency,[11],inactive
same,Potency,[12],inactive
same,Potency,[13],inactive
same,outcome,[14],inactive
same,outcome,[15],inactive
same,outcome,[16],inactive
same,outcome,[17],inactive
same,"activity change, negative = inhibition",[18]; at 57.5 µM (top of the series),0.387% (inactive)
same,max response,[18]; measured here: cell count channel max response,-16.1%
same,max response,[18]; measured here: lipid channel max response,-15%
same,Potency,[19],inactive
